# According to ChEMBL document CHEMBL3988442, “University of Dundee, Small-Polar-MMV Screening Library” (2021):
# For some of these results: Measured potencies and affinities stand elsewhere.
# Key:
# [1] = molecular target: T1, Methionyl-tRNA synthetase, putative (Leishmania donovani (strain BPK282A1)) (UniProt E9BF75); experiment: Leishmania donovani Methionine tRNA synthetase (LdMetRS):v7. Dose response assay; assay type: functional; design: conc 80 nM, time 150 minutes
# T1 sequence (whole entry): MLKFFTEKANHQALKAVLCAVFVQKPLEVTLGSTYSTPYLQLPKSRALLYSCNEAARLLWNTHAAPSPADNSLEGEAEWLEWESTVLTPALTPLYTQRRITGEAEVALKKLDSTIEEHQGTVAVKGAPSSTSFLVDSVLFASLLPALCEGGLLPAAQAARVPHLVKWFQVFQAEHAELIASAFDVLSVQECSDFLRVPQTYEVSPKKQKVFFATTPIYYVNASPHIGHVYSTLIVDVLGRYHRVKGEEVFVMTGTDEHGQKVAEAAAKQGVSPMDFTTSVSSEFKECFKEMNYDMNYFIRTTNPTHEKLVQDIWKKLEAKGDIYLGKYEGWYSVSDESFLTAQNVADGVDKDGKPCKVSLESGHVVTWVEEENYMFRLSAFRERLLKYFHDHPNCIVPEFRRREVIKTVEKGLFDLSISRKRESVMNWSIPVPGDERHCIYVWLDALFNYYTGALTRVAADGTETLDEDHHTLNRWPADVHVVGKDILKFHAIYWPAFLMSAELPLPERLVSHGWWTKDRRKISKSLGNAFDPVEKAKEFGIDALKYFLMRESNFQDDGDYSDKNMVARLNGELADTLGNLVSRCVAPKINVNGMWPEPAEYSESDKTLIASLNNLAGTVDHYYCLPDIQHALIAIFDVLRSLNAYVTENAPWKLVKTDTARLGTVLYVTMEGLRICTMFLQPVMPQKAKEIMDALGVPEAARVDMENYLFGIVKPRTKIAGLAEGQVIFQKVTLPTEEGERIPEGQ
# [2] = molecular target: Protein translocase subunit SecA (Escherichia coli (strain K12)) (UniProt P10408); experiment: Assay to Identify E. coli SecA ATPase Inhibitors; assay type: functional; design: scale not given: direction of the effect not stated beside the values; details: 30 µM
# [3] = molecular target: T2, Ubiquitin-activating enzyme e1, putative (Leishmania donovani (strain BPK282A1)) (UniProt E9BSI1); experiment: Leishmania donovani Ubiquitin Activating Enzyme (LdE1); assay type: functional; design: scale not given: direction of the effect not stated beside the values; details: 30 µM
# T2 sequence (whole entry): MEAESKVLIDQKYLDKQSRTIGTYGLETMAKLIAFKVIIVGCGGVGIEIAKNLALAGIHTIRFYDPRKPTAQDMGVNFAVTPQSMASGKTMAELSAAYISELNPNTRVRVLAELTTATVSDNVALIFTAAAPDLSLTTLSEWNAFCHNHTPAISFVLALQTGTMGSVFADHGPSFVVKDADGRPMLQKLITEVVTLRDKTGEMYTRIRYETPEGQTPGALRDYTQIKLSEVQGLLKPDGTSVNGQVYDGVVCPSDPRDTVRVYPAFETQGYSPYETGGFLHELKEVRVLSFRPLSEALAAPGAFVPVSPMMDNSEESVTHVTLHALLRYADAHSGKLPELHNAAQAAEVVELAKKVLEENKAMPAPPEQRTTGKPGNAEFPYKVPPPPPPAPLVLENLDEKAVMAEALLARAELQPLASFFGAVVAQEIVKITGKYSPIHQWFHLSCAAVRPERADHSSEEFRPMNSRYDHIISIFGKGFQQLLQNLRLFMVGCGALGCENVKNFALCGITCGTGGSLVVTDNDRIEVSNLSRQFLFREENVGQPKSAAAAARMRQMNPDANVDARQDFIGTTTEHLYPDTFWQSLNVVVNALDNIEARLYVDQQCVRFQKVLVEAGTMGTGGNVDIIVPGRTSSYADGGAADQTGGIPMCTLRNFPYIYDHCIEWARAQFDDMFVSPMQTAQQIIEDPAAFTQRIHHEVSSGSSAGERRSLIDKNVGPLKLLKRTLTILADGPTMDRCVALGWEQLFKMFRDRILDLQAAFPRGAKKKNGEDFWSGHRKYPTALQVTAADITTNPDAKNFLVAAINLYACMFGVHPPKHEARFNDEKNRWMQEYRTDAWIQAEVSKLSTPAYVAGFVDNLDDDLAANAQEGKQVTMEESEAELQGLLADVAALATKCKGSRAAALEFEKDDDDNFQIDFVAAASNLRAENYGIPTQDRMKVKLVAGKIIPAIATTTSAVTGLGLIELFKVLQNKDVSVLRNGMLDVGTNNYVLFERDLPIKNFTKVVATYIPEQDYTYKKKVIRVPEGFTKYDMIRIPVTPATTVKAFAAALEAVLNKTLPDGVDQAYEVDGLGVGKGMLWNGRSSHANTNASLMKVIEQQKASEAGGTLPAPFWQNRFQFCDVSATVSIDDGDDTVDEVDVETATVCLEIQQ
# [4] = molecular target: AMP-activated protein kinase, AMPK (Homo sapiens) (UniProt P54646+O43741+P54619+Q9UGJ0+Q9Y478+Q13131+Q9UGI9); experiment: AMP-dependent Kinase enzyme assay. An in vitro enzyme assay that detects ADP turnover that is directly proportional to AMPK activity. This uses naive AMPK that is activated during the assay with MK-8722; assay type: functional; design: scale not given: direction of the effect not stated beside the values; details: 30 µM
# [5] = molecular target: Sialic acid-binding Ig-like lectin 9 (Homo sapiens) (UniProt Q9Y336); experiment: Hs-Siglec9 ALPHAscreen SOP 20170721; design: scale not given: direction of the effect not stated beside the values; details: 10 µM
# [6] = test system: Trypanosoma cruzi; experiment: Trypanosoma cruzi phosphomannomutase and mannose-1-phosphate guanylyltransferase assay; assay type: functional; design: scale not given: direction of the effect not stated beside the values; details: 10 µM
# [7] = molecular target: T3, Arginase-2, mitochondrial (Homo sapiens) (UniProt P78540); experiment: in vitro enzyme assay to detect the production of urea directly proportional to the activity of Arginase II; assay type: functional; design: scale not given: in the data most compounds retested in dose-response had high values; details: 33.3 µM
# T3 sequence (whole entry): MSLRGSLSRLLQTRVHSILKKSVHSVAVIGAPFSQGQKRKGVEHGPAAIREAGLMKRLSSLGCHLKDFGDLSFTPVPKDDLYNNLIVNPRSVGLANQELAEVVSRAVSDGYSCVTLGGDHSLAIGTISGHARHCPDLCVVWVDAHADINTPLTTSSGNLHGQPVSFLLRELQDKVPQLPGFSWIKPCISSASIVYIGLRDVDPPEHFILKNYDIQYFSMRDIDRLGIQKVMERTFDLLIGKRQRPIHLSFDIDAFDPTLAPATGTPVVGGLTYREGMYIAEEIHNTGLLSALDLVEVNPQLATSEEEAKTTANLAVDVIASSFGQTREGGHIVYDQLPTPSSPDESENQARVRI
# [8] = molecular target: T4, Proteasome subunit beta (Trypanosoma cruzi) (UniProt O96673); experiment: Trypanosoma cruzi proteasome chymotrypsin-like activity (TcProtChymo) assay.; assay type: functional; design: scale not given: in the data most compounds retested in dose-response had high values; details: 9.37 µM
# T4 sequence (whole entry): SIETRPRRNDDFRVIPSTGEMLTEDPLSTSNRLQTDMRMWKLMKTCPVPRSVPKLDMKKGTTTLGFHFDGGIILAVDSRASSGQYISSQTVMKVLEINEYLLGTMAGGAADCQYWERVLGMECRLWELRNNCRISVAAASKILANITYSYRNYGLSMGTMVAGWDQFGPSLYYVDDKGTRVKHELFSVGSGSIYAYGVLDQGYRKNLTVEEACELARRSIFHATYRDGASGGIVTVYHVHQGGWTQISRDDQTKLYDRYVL
# [9] = species on record: Homo sapiens; experiment: To identify inhibition of the IFN signalling (Jak-Stat) pathway via expression of an eGFP reporter gene under the control of an IFN-stimulated response element (ISRE) containing MxA promoter.; assay type: functional; design: scale not given: direction of the effect not stated beside the values; details: 30 µM
# [10] = molecular target: T5, Tyrosyl-tRNA synthetase, putative (Trypanosoma cruzi (strain CL Brener)) (UniProt Q4DSP6); experiment: Trypanosoma cruzi tyrosyl tRNA synthetase (TcYRS) _High Tyrosine SOP; assay type: functional; design: scale not given: in the data most compounds retested in dose-response had high values; details: 30 µM
# T5 sequence (whole entry): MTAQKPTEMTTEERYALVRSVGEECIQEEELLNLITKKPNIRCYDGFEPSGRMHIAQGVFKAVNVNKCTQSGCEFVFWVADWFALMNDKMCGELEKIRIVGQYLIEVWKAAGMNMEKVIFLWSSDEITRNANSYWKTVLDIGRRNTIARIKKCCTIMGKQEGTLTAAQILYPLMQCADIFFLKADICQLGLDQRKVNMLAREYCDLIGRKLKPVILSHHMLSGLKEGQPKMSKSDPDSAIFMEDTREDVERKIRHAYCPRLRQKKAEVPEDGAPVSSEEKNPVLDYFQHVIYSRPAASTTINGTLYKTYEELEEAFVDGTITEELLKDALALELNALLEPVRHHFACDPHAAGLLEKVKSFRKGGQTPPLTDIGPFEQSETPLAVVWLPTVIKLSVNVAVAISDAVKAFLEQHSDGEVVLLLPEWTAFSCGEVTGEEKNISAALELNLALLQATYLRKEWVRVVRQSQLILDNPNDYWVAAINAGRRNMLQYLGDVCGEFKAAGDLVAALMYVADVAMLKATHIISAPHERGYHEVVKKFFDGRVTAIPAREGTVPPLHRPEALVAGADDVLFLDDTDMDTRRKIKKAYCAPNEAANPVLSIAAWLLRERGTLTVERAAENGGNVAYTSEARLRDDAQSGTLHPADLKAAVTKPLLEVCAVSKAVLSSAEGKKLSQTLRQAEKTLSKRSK
# [11] = molecular target: T5, Tyrosyl-tRNA synthetase, putative (Trypanosoma cruzi (strain CL Brener)); experiment: Trypanosoma cruzi tyrosyl tRNA synthetase (TcYRS) SOP; assay type: functional; design: scale not given: direction of the effect not stated beside the values; details: 30 µM
# [12] = molecular target: Chromo domain-containing protein 1 (Saccharomyces cerevisiae (strain ATCC 204508 / S288c) (Baker's yeast)) (UniProt P32657); experiment: ScCHD-1 Enzyme Inhibition Assay; assay type: functional; design: scale not given: in the data most compounds retested in dose-response had high values; details: 30 µM
# Sequence of Chromo domain-containing protein 1 (Saccharomyces cerevisiae (strain ATCC 204508 / S288c) (Baker's yeast)) (P32657 whole entry, the tested form may be a part): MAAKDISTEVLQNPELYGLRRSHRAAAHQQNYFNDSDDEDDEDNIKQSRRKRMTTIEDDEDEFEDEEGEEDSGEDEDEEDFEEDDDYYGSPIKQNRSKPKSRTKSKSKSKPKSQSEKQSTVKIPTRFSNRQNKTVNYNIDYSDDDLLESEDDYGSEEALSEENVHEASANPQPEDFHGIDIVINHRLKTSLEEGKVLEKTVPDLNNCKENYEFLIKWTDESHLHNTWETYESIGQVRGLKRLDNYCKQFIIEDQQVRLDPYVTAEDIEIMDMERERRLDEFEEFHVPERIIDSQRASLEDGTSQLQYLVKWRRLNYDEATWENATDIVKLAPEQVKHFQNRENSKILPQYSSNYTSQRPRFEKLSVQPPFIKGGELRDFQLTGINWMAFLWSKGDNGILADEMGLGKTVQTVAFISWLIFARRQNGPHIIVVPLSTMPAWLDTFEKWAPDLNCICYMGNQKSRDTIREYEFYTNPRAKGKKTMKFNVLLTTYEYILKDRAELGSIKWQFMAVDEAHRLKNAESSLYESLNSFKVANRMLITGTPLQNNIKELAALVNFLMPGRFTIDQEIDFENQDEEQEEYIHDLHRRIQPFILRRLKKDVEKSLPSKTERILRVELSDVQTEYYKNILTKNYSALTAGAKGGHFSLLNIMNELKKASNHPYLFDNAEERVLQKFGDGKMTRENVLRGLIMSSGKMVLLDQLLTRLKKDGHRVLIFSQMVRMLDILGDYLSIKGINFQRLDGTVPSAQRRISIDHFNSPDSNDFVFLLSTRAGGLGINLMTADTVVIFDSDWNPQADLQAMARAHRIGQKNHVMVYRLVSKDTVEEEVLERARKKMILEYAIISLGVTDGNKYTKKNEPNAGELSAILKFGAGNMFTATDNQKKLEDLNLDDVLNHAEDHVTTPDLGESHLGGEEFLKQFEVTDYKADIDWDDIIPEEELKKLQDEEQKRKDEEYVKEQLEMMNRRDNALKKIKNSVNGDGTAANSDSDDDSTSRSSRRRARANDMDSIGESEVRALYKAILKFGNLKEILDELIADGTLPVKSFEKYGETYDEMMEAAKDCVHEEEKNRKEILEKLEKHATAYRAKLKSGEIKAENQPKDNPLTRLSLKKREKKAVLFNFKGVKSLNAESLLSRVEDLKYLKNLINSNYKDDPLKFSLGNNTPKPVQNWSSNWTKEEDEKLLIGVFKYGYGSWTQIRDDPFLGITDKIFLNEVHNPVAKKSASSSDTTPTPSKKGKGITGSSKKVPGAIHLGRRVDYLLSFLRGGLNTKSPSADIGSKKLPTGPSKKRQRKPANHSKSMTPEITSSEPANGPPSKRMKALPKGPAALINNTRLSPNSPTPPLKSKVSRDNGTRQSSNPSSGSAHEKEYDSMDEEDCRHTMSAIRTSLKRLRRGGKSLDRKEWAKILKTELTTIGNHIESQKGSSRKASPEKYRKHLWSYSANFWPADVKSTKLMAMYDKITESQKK
# Sequence of Sialic acid-binding Ig-like lectin 9 (Homo sapiens) (Q9Y336 whole entry): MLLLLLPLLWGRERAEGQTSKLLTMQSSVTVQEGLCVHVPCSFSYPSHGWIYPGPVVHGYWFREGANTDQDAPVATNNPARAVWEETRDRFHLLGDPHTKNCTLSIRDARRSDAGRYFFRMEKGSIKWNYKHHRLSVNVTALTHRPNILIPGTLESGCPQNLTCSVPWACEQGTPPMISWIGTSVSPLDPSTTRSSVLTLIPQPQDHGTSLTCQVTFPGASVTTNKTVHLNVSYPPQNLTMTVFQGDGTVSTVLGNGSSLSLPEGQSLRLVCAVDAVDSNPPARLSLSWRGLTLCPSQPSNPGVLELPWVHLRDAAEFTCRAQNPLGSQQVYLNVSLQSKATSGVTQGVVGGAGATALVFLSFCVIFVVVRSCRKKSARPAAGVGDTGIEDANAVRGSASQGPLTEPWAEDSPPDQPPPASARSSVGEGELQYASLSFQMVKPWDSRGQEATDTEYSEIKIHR
# Sequence of Protein translocase subunit SecA (Escherichia coli (strain K12)) (P10408 whole entry): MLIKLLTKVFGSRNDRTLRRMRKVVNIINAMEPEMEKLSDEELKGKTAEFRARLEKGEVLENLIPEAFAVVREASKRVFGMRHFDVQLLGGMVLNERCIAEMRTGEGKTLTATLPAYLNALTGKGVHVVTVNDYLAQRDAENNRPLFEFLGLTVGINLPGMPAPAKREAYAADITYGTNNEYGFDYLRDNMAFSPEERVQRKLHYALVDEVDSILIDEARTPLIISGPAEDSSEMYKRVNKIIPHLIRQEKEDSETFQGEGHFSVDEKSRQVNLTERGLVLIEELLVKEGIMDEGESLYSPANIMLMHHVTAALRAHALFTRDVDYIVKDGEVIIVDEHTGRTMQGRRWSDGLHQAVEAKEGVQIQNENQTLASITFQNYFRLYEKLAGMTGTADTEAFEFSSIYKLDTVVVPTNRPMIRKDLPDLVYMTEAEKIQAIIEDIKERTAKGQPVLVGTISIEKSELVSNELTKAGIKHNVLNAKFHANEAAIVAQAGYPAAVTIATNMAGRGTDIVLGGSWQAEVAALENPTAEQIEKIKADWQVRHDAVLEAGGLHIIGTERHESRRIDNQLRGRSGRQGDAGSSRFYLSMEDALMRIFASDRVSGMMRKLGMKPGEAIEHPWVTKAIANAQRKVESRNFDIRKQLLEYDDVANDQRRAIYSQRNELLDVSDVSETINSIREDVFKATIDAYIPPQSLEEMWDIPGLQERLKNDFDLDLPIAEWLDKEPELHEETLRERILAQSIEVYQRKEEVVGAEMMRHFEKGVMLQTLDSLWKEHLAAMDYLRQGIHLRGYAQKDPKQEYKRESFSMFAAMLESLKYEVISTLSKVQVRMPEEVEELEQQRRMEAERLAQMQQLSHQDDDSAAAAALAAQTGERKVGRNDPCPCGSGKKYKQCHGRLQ
structure (smiles),measurement,setting,value
CC(C)c1nc(CNC2CCCN(c3cccnn3)C2)no1 (stereo not drawn),PXC50,"[1]; BOTTOM -4.804668592, HILLSLOPE 1.43236327, MAX_EFFECT 76.8115942, TOP 100.0",4.38
same,PXC50,"[1]; BOTTOM -10.26857321, HILLSLOPE 1.286287287, MAX_EFFECT 68.70748299, TOP 100.0",4.3
same,PXC50,[1]; MAX_EFFECT 0.790513834,< 4
same,PXC50,[1]; MAX_EFFECT 4.444444444,< 4
same,PXC50,[1]; MAX_EFFECT 61.12084063,< 4
CC(C)C[C@H](N)COc1cccc(F)c1Oc1ccc(Cl)cc1,PXC50,"[1]; BOTTOM 2.189725924, HILLSLOPE 1.340429131, MAX_EFFECT 78.50287908, TOP 100.0",4.39
same,PXC50,"[1]; BOTTOM 6.665693755, HILLSLOPE 1.000390525, MAX_EFFECT 63.08724832, TOP 89.83359252",4.34
same,PXC50,"[1]; BOTTOM 8.555350196, HILLSLOPE 1.300138335, MAX_EFFECT 82.32235702, TOP 100.0",4.4
same,PXC50,"[1]; BOTTOM 9.084234051, HILLSLOPE 1.282962904, MAX_EFFECT 79.16666667, TOP 100.0",4.36
same,PXC50,"[1]; BOTTOM -2.40342641, HILLSLOPE 1.582156808, MAX_EFFECT 66.8261563, TOP 100.0",4.18
Cn1cccc1C1CCCCCN1C(=O)c1ccc(NC2CC2)nc1 (stereo not drawn),PXC50,"[1]; BOTTOM 0.111908338, HILLSLOPE 1.39754326, MAX_EFFECT 51.12651646, TOP 100.0",4.03
same,PXC50,"[1]; BOTTOM 4.752718183, HILLSLOPE 1.435645002, MAX_EFFECT 69.44444444, TOP 100.0",4.25
same,PXC50,"[1]; BOTTOM 4.940186034, HILLSLOPE 1.180279811, MAX_EFFECT 63.75838926, TOP 100.0",4.18
same,PXC50,[1]; MAX_EFFECT 37.16108453,< 4
same,PXC50,[1]; MAX_EFFECT 39.73128599,< 4
O=C(CCC1CCCC1)N1CCC(c2ncc3c(n2)CCNC3)CC1,PXC50,[1]; MAX_EFFECT 18.13380282,< 4
same,PXC50,[1]; MAX_EFFECT 20.42755344,< 4
same,Percent Effect,[2],-7.04%
same,Percent Effect,[3],14.9%
same,Percent Effect,[4],0.0771%
same,Percent Effect,[5],5.51%
same,Percent Effect,[6],2.57%
same,Percent Effect,[7],-6.26%
same,Percent Effect,[8],8.42%
same,Percent Effect,[9],31.7%
same,Percent Effect,[10],10.8%
same,Percent Effect,[11],19.5%
same,Percent Effect,[12],-23.3%
